Measurements published in PubChem BioAssay AID1851 (National Center for Advancing Translational Sciences (NCATS), 2009).
In all, about 16,000 compounds went through this assay and about 5,100 (32%) were called active. Inconclusive results (about 25%) are left out. This is one part of the list. Values without a mark were called inactive. The call rests on the fitted dose curve; in most records, active means well fitted curve in the direction sought with a large enough effect; inconclusive means small, poorly fitted or top-dose-only effect, or effect the other way; inactive means no such curve, though single readings can be large or run the other way.

Molecular target: Cytochrome P450 3A4 (Homo sapiens) (UniProt P08684)
Assay: Cytochrome panel assay with activity outcomes
Conditions: recombinant CYP, pro-luciferin dealkylation, luminescence, p450-cyp3a4; series mostly up to 57.1 µM; activity, negative = inhibition: at the top concentration
On the % scale 0 is the no-effect control and ±100 the full control effect.

Cytochrome P450 3A4 (Homo sapiens), sequence (P08684 whole entry, looked up): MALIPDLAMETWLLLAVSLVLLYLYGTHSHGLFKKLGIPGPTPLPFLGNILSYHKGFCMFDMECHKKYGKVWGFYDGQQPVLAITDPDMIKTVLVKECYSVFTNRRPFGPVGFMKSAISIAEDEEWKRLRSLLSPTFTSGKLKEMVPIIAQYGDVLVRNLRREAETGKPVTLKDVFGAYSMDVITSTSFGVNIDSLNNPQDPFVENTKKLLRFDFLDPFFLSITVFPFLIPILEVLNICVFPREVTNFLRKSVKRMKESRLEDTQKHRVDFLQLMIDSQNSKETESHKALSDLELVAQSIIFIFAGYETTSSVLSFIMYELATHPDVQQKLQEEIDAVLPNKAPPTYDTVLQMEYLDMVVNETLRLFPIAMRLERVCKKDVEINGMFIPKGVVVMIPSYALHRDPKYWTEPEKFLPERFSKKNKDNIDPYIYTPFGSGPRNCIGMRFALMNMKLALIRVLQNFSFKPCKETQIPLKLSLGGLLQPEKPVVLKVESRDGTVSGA

Row | Structure (SMILES) | activity, negative = inhibition | AC50
1 | CCc1sc(-c2c(C#N)c(N)nc3c2CCCCCC3)cc1[N+](=O)[O-] | -20.1% [at 2.29 µM] | –
2 | O=C(c1ccc(N2CCCCC2)c([N+](=O)[O-])c1)N(Cc1ccccc1)c1ccccn1 | – | 3.55 µM (active)
3 | COc1ccc(Oc2ncc3nc(-c4cccs4)c(=O)n(Cc4cccc(OC)c4)c3n2)cc1 | – | 3.98 µM (active)
4 | c1ccc(-c2nnn(CCN3CCCCC3)n2)cc1 | -9.98% [at 11.4 µM] | –
5 | Cc1cc(Cl)nc2ccc(Cc3ccc4nc(Cl)cc(C)c4c3)cc12 | – | 3.16 µM (active)
6 | O=C(c1ccc(Br)cc1)c1cc([N+](=O)[O-])ccc1N1CCCCC1 | – | 3.55 µM (active)
7 | O=C1C=C(c2cccs2)CC(c2cccs2)C1n1cnc([N+](=O)[O-])c1 (centres undefined) | 17.5% | –
8 | CCc1cc(C(=O)NNC(=S)NCC2CCCO2)cs1 (centres undefined) | -21.7% | –
9 | CC(=O)Nc1nc2ccccc2n1Cc1ccccc1 | – | inactive
10 | CCCCNC(=O)CSc1nc2ccccc2c(=O)n1CCNC(C)=O | – | 25.1 µM (active)
11 | c1cncc(-c2cncnc2-n2ccnc2)c1 | – | 7.94 µM (active)
12 | CO/N=C\[C@@H](C)[C@H](OCc1ccccc1)C(C)C | 12.5% [at 11.4 µM] | –
13 | CCc1c(O)nc(SCC(=O)NC(C)(C)C)n(-c2ccccc2)c1=O | -1.41% [at 2.29 µM] | –
14 | CCN(CC(=O)Nc1ccc(N2CCOCC2)cc1)Cc1nc2ccccc2c(=O)[nH]1 | -42.3% | –
15 | C[C@@H](c1ccccc1)N1C(=O)[C@H]2[C@@H]3[C@H](O)C=CC(=O)[C@H]3CC[C@H]2C1=O | -17.4% [at 11.4 µM] | –
16 | CN(C(=O)c1c(O)c2ccccc2n(C)c1=O)c1ccccc1 | -26.7% | –
17 | COC(=O)Nc1nc2ccc(C(=O)c3cccs3)cc2[nH]1 | -18% | –
18 | CC(C)CCN1C(=O)c2ccc(-c3nc4ccccc4c(=O)o3)cc2C1=O | -5.78% [at 11.4 µM] | –
19 | CC(=O)OC[C@H]1O[C@@H](O/N=C2/[C@H]3O[C@@H]3[C@@H](O)[C@H]3[C@H]2CCn2c(=O)n(-c4ccccc4)c(=O)n23)[C@H](OC(C)=O)[C@@H](OC(C)=O)[C@@H]1OC(C)=O | -17.4% [at 11.4 µM] | –
20 | CCCCCCC(C)n1cc(C(C)=O)c(=O)[nH]c1=O (centres undefined) | 12.8% [at 2.29 µM] | –
21 | C[N+]1(C)CCC[C@@H](OC(=O)C(O)(c2ccccc2)c2ccccc2)C1 | -1.21% [at 25.6 µM] | –
22 | CCC(C)(C)n1nnnc1C(c1ccc(C)cc1)N1CCC(C)CC1 (centres undefined) | 21.5% [at 2.29 µM] | –
23 | COc1ccc(CNc2ncncc2-c2cccc(NS(C)(=O)=O)c2)c(OC)c1 | – | 0.251 µM (active)
24 | FC(F)(F)c1ccccc1-c1nc(NCc2cccs2)c2ccccc2n1 | – | 3.98 µM (active)
25 | CCCC[C@@H]1C[C@H]1C(NC(=O)c1ccccc1)c1ccc(Cl)cc1 (some centres undefined) | – | 3.98 µM (active)
26 | CCCCC(=O)Nc1ccc(C(=O)NNC(=O)CCc2ccccc2)cc1 | -12.2% | –
27 | CN(Cc1ccco1)c1ncnc2ccc(-c3ccoc3)cc12 | – | 25.1 µM (active)
28 | O=C(c1cnccn1)N1CCC[C@@]2(CCN(c3ccncc3)C2)C1 | – | 3.16 µM (active)
29 | Cc1ccc(CN2CC34C=CC(O3)C(C(=O)NCc3ccco3)C4C2=O)cc1 (centres undefined) | – | 8.91 µM (active)
